In PubChem BioAssay AID588511 (Johns Hopkins Ion Channel Center, 2011):
About 3,600 (1.2%) of roughly 310,000 compounds were called active. The sample holds actives, similar compounds and a random draw of the others, so the mix is not that of the screen.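 Rule for the calls: active = ratio plate-corrected score three or more library SD toward inhibition, starting fluorescence score within five deviations; inactive = the rest.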

biological target: Anoctamin-1 (Mus musculus) (UniProt Q8BHY3); experiment: blockers of mouse ANO1 Ca-activated Cl channel – cell-based, HTS, primary screen (AID 588511); conditions: HEK293 TMEM16A/YFP iodide influx fluorescence, ionomycin; at 10 µM;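 for normalized B-score (activity score, 25-100; higher = stronger inhibition): score derived from kinetic fluorescence span divided by baseline fluorescence per well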
Sequence (Q8BHY3 whole entry, looked up): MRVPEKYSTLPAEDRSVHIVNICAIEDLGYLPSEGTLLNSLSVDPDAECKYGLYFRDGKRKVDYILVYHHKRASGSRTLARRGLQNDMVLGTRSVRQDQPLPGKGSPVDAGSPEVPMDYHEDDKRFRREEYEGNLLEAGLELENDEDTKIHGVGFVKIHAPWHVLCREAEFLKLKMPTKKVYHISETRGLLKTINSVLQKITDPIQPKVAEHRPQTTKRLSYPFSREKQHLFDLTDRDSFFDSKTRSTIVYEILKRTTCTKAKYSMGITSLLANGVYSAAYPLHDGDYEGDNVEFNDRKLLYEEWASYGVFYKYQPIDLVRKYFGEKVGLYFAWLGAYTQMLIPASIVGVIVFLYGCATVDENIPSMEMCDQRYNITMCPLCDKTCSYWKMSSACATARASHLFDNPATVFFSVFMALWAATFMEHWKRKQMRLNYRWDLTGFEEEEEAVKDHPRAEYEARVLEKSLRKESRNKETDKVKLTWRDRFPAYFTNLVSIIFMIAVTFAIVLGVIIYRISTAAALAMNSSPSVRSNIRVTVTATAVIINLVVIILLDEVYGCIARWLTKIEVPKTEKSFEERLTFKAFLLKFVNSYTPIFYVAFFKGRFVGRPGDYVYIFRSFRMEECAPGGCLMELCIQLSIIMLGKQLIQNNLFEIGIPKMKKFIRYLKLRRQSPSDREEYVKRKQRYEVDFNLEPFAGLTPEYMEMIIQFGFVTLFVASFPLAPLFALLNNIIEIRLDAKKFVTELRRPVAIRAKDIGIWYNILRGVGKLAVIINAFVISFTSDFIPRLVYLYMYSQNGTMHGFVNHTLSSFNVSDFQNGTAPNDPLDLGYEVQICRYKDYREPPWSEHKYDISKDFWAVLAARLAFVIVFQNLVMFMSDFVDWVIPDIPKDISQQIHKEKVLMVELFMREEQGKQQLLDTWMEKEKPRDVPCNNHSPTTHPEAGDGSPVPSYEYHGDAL

| Structure (SMILES) | normalized B-score (activity score, 25-100; higher = stronger inhibition) |
| --- | --- |
| Cc1csc(=Nc2ccccc2)n1CCO | inactive |
| COc1cc(NC(=O)C2=CC(c3ccc(C)cc3)=NS(=O)(=O)N2C)cc(OC)c1OC | inactive |
| O=C(Nc1ccccc1F)c1ccccc1-c1ccccc1 | inactive |
| O=C(Nc1ccc(S(=O)(=O)N2CCCCC2)cc1)C1CC(=O)N(c2ccc(F)cc2)C1 (stereo not given) | inactive |
| CCCOc1ccc(Cc2c(O)nc(SC)[nH]c2=O)cc1C | inactive |
| CC(C)NC(=O)NCCCCCCS(C)=O (stereo not given) | inactive |
| Cc1noc(C)c1COC(=O)c1cc2ccccc2cc1O | 25 (active) |
| CCc1c(C)nc(SCC(=O)NC2CCCC2)[nH]c1=O | inactive |
| CCn1c(=O)c(=O)n(CC)c2cc(S(=O)(=O)N3CCc4ccccc43)ccc21 | inactive |
| O=C(C1CCN(S(=O)(=O)c2ccc(Br)s2)CC1)N1CCN(c2ccccc2)CC1 | inactive |
| O=[N+]([O-])C(=c1ccc2c(c1)N1C3=C(CCCC3)CC3CCCCC31N=2)[N+](=O)[O-] (stereo not given) | inactive |
| CCn1nccc1C(=O)Nc1ccc(S(=O)(=O)NC23CC4CC(CC(C4)C2)C3)cc1 | 25 (active) |
| O=C(Nc1cccnc1)c1noc2c1CCCCC2 | inactive |
| Cc1ccc(NC(=O)Cn2c(=O)n(CCC(=O)NC3CCN(Cc4ccccc4)CC3)c(=O)c3ccccc32)cc1 | inactive |
| CC(=O)NCCC(=O)Nc1nc(-c2ccc3c(c2)OCCO3)cs1 | inactive |
| CN(C)CCCN(C(=O)c1ccc(S(=O)(=O)N2CCCc3ccccc32)cc1)c1nc2ccc(F)cc2s1 | inactive |
| O=C(NC(=S)Nc1ccccc1C(=O)O)c1ccc(-c2ccc(Br)cc2)o1 | 100 (active) |
| O=C(Cc1cccs1)NCc1cccc(C(F)(F)F)c1 | inactive |
| O=C1CCC(=O)N(O)CCCCCNC(=O)CCC(=O)N(O)CCCCCNC(=O)CCC(=O)N(O)CCCCCN1 | inactive |
| Cc1ccccc1S(=O)(=O)N1[C@@H](c2cccc(Cl)c2)C(C(=O)O)=CC[C@H]1c1ccc(Cl)cc1 | 100 (active) |
| Cc1ccc(SCC(=O)Nc2ccc3c(c2)OCCO3)cc1 | inactive |
| COc1ccc(CCN2CC(C(=O)NCCN3CCNC3=O)CCC2=O)cc1 (stereo not given) | inactive |
| Cc1ccc(-n2ncc3c(N4CCN(c5ccc(F)cc5)CC4)ncnc32)c(C)c1 | 100 (active) |
| O=C(O)C1=NN(c2c(F)c(F)cc(F)c2F)C(=O)CC1 | inactive |
| Cc1ccc2c(c1)N(S(=O)(=O)c1cc(-c3cc(C)no3)ccc1C)CCO2 | 25 (active) |
| COC(=O)C1=C(C)NC(=O)CC1c1ccccc1OC (stereo not given) | inactive |
| CC(Oc1ccc(Cl)cc1)c1ccnn1S(C)(=O)=O (stereo not given) | inactive |
| Cc1ccccc1NC(=O)NCC1CCN(Cc2cccc(Cl)c2)CC1 | inactive |

| Structure (SMILES) | normalized B-score (activity score, 25-100; higher = stronger inhibition) |
| --- | --- |
| OCC[C@H]1C[C@@H](O)[C@H](O)[C@]2(OCCCc3ccccc32)O1 | inactive |
| COc1ccc(OC)c(C2C3=C(N=c4s/c(=C\c5cccc(O)c5)c(=O)n42)c2ccccc2CC3)c1 (stereo not given) | inactive |
| CCOC(=O)c1cccc(NC(=O)CCn2nnc3ccccc32)c1 | 100 (active) |
| CCCN1CC=C2C(C#N)=C(N)C(C#N)(C#N)C(c3cc(OC)ccc3OC)C2C1 (stereo not given) | inactive |
| OCC[C@H]1C[C@@H](O)[C@H](O)[C@@]2(OCCc3ccccc32)O1 | inactive |
| CCC1SC2=NCCN2C1(O)c1ccc(Cl)cc1 (stereo not given) | inactive |
| COC(=O)CCSc1cc([N+](=O)[O-])cc2c1c(C1OCCS1)nn2-c1ccccc1 (stereo not given) | inactive |
| Fc1cc(F)c2nc(N3CCOCC3)sc2c1 | inactive |
| O=C(Nc1ccc(NC(=O)c2ccccc2F)cc1)c1ccccc1F | inactive |
| Cc1csc(=NC(=O)c2ccccc2)n1CCO | inactive |
| Cc1ccc(N2C(=O)S/C(=C/c3cn(C)c4ccccc34)C2=O)cc1 | 25 (active) |
| CN(CC(=O)Nc1cccc(F)c1)CC(=O)Nc1cccc([N+](=O)[O-])c1 | inactive |
| Cc1ccc(C(=O)N/C(=C\c2cn(C)c3ccccc23)C(=O)N2CCN(C)CC2)cc1 | inactive |
| COC(C[C@@H](O)C[C@@H](O)[C@H](C)OCc1ccccc1)OC | inactive |
| COc1ccc(C(=O)NC(=S)NNC(=O)c2c(-c3ccccc3)noc2C)cc1 | 100 (active) |
| COc1ccc(Cl)cc1NC(=O)CCS(=O)(=O)c1cc2c(cc1C)NC(=O)CO2 | 100 (active) |
| c1ccc(-c2cc3c(NCC4COc5ccccc5O4)ncnc3s2)cc1 (stereo not given) | 100 (active) |
| CC1Cc2ccccc2N1S(=O)(=O)c1c(N)n(C)c(=O)n(C)c1=O (stereo not given) | inactive |
| Cc1c(C(=O)Nc2ccccn2)oc2ccc(Br)cc12 | inactive |
| CCOC(=O)c1cccc(NC(=O)CCc2c(C)nc3ncnn3c2C)c1 | inactive |
| Cn1nccc1C(=O)NC1CCCc2c1cnn2-c1ccccc1F (stereo not given) | inactive |
| Cc1nn(C)c(Oc2ccccc2)c1CCNS(=O)(=O)c1ccc(F)cc1 | inactive |
| COc1ccc(F)cc1C(=O)C1CCCN(C(=O)CCc2ccccn2)C1 (stereo not given) | inactive |
| CCCc1nc(SCC(=O)N2CCCC2)c2c(=O)n(C)c(=O)n(C)c2n1 | inactive |
| CCOC(=O)C(Sc1ncc(C#N)c(N)n1)C(C)C (stereo not given) | 100 (active) |
| Cc1noc(C)c1CSc1nc2cc(S(=O)(=O)N3CCOCC3)ccc2o1 | inactive |
| CCCCCCCCn1c2c(c(=N)c3c1CCC3)CCCC2 | 100 (active) |
